Sampled rows, rich in hits. Any-hit rate of the full collection: about 2.3%.
NTR1 agonist: NTR1 (human) agonism | P30989 | 330,000 tested, 0.17% active | NTR1-U2OS beta-arrestin-GFP spot imaging, agonist mode | activation, % at 20 µM;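 active means activation at or above 40% of the spot to cytoplasm intensity ratio, with at least 20 cells analyzed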;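 further: 0% = DMSO without peptide and 100% = 100 nM NTR1 peptide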
HTR2A ag: mouse HTR2A agonism via beta-arrestin recruitment; 360,000 tested, 0.66% active; P35363; activation, % at 7.6 µM; CHO-K1 mHTR2A beta-arrestin complementation, luminescence; percent of 30 µM serotonin response;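 active means activation above a run cutoff, the mean activation of all tested compounds plus 3 SD, cut at about 14% in these data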;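 further: 0% = plate median of compound wells and 100% = 30 µM serotonin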
B2AR ag: agonists of human beta-2 adrenergic receptor inducing internalization. P07550. 340,000 tested, 0.43% active. Am2.2-beta2AR cells, FAP receptor internalization, flow cytometry. response, % (test concentration not listed);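 active means response above a set limit, near 3 SD of response in nonfluorescent compounds, cut at about 42% in these data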
ABHD5-PLIN5 inh: blocks binding of human ABHD5 to perilipin-5. Split G. princeps luciferase complementation, luminescence, 4 h. inhibition, % at 4 µM. 360,000 tested, 0.78% active;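 active means inhibition above the mean inhibition across every tested compound plus 3 SD, cut at about 22% in these data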;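 further: 0% = DMSO only wells and the 100% control is not disclosed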
Granule exo inh: blocks lytic granule exocytosis | 360,000 tested, 0.66% active | inhibition, % at 10 µM | AID 651702 | TALL-104 LAMP-1 surface exposure, flow cytometry; cells stimulated with thapsigargin and PMA;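 active means inhibition above about 55%, limit read from the data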
ABHD5-PLIN5 conf: ABHD5-PLIN5 interaction inhibition, confirmed. shares compounds with ABHD5-PLIN5 inh. biochemical ABHD5-PLIN5 interaction, luminescence. inhibition, % at 4 µM. 2,200 tested, 67% active; in the data active means inhibition above about 23%;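 further: 0% = DMSO vehicle wells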
HNF4 split-luc: counter-screen for ABHD5-PLIN5 inhibitors: HNF4 split-luciferase; inhibition, % at 4 µM; 2,200 tested, 77% active; HNF4 dimerization, luminescence, biochemical; AID 651674; shares compounds with ABHD5-PLIN5 inh;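 active means mean inhibition across replicate wells exceeding the computed hit threshold, cut at about 13% in these data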;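 further: light from luciferase halves that rejoin when HNF4 fusion proteins dimerize; 0% = DMSO only wells and the 100% control is not given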
Target sequence (P41235 whole entry, looked up, the tested form may be a part): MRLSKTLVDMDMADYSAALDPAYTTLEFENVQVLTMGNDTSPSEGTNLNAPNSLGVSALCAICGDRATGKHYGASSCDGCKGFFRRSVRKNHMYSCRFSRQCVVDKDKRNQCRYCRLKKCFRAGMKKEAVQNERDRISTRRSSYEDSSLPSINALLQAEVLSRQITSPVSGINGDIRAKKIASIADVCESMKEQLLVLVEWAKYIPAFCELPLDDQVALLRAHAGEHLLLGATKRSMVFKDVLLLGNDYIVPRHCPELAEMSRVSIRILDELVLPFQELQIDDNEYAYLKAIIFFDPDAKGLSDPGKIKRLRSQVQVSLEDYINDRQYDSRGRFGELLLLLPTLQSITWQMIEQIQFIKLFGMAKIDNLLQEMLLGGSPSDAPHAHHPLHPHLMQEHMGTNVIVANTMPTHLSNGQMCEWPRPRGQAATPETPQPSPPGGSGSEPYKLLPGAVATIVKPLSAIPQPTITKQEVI
Active calls of the source: *.

Cc1cc(Br)cn2c(Cc3ccccc3)c(-c3ccco3)nc12 was read as HTR2A ag -8, ABHD5-PLIN5 inh 30*, Granule exo inh 15, ABHD5-PLIN5 conf 30* and HNF4 split-luc 45*.
Cc1ccc(-n2c(C)cc(C3=NNC(=NC4CC4)SC3)c2C)cc1C was read as NTR1 agonist 2, HTR2A ag -3, B2AR ag 10, ABHD5-PLIN5 inh -3 and Granule exo inh 1.
Screening Cc1ncc(CN2CCCC(C(=O)Nc3ccc(-c4ccco4)cc3)C2)n1C (configuration not stated) returned NTR1 agonist 0, HTR2A ag -8, B2AR ag 4, ABHD5-PLIN5 inh 12 and Granule exo inh 9.
Screening CC(C)NC(C(=O)Nc1cc(Cl)cc(Cl)c1)c1ccccc1 (configuration not stated) returned NTR1 agonist 1, HTR2A ag 2, B2AR ag 5, ABHD5-PLIN5 inh 54*, Granule exo inh 2, ABHD5-PLIN5 conf 9 and HNF4 split-luc 4.
Screening COc1cc(NC(=O)c2nccnc2N)cc(C(=O)Nc2cccc(C(F)(F)F)c2)c1 returned NTR1 agonist -2, HTR2A ag 3, B2AR ag 7, ABHD5-PLIN5 inh 0 and Granule exo inh 3.
Screening Cc1ccc2c(c1)C(=O)C(=O)N2Cc1ccc(Cl)cc1 returned NTR1 agonist 2, HTR2A ag -6, B2AR ag 13, ABHD5-PLIN5 inh 33*, Granule exo inh -6, ABHD5-PLIN5 conf 37* and HNF4 split-luc 52*.
`CC[C@@H]1CCCCc2ccccc2[C@H](C(=O)C[C@H](O)CC(C)=O)OC1=O` gave NTR1 agonist 0, HTR2A ag 6, B2AR ag -1, ABHD5-PLIN5 inh -1 and Granule exo inh -3.
N#Cc1ccc(/C=C/C(=O)c2cccnc2)cc1 was read as NTR1 agonist 9, HTR2A ag 1, B2AR ag 1, ABHD5-PLIN5 inh 82*, Granule exo inh 0, ABHD5-PLIN5 conf 92* and HNF4 split-luc 96*.
Screening COc1ccccc1C(C[N+](=O)[O-])c1c(N)n(C)c(=O)n(C)c1=O (configuration not stated) returned NTR1 agonist 12, HTR2A ag -1, B2AR ag 2, ABHD5-PLIN5 inh 39*, Granule exo inh 35, ABHD5-PLIN5 conf 33* and HNF4 split-luc 65*.
For C=C(CN(C)C)C(=O)c1ccc(OC2OC(COC(C)=O)C(OC(C)=O)C(OC(C)=O)C2OC(C)=O)cc1 (configuration not stated) the results were HTR2A ag -2, B2AR ag 25, ABHD5-PLIN5 inh 39*, Granule exo inh 3, ABHD5-PLIN5 conf 99* and HNF4 split-luc 106*.
Screening O=c1[nH]cnc2c1N=C(c1cccc([N+](=O)[O-])c1)CC(c1ccccc1)N2 (configuration not stated) returned NTR1 agonist 1, HTR2A ag 1, B2AR ag -3, ABHD5-PLIN5 inh 45*, Granule exo inh 4, ABHD5-PLIN5 conf 10 and HNF4 split-luc 26*.
For N#Cc1ccc(CN2CCN(C(=O)C3CC(=O)N(c4ccc5c(c4)OCCO5)C3)CC2)cc1 (configuration not stated) the results were HTR2A ag 5, ABHD5-PLIN5 inh 1 and Granule exo inh -4.
For Cc1cc(C)nc(N/N=C/c2cc(Br)ccc2O)n1 the results were NTR1 agonist 5, HTR2A ag -25, B2AR ag 2, ABHD5-PLIN5 inh -6 and Granule exo inh -1.
`CCOC(=O)C1=CC[C@@H](c2ccccc2)N(S(=O)(=O)c2ccc(C)cc2)[C@@H]1C#N` gave HTR2A ag -6, ABHD5-PLIN5 inh 48*, Granule exo inh 43, ABHD5-PLIN5 conf 50* and HNF4 split-luc 58*.
Screening Cc1nnnn1/C(=C\c1ccccc1)C(=O)OCC(=O)NC(C)(C)C returned NTR1 agonist 2, HTR2A ag -1, B2AR ag 19, ABHD5-PLIN5 inh 13 and Granule exo inh 8.
Screening COc1ccc(OC)c(S(=O)(=O)NCC(c2cccs2)N2CCc3ccccc3C2)c1 (configuration not stated) returned NTR1 agonist 2, HTR2A ag -5, B2AR ag -2, ABHD5-PLIN5 inh -9 and Granule exo inh 2.
`CC1=NN(c2ccccc2)C(=O)/C1=C\C=C1/N(C)c2ccccc2C1(C)C` gave NTR1 agonist 1, HTR2A ag -6, B2AR ag 12, ABHD5-PLIN5 inh 26*, Granule exo inh 0, ABHD5-PLIN5 conf 21 and HNF4 split-luc 23*.
`COC(=O)C1CCN(c2cc(=O)n(-c3ccc(OC)cc3)c(=O)[nH]2)CC1` gave NTR1 agonist 2, HTR2A ag 7, B2AR ag -4, ABHD5-PLIN5 inh 24*, Granule exo inh -4, ABHD5-PLIN5 conf -3 and HNF4 split-luc 5.
For CCN(C(=O)COC(=O)CCn1c(C)csc1=O)c1c(N)n(Cc2ccccc2)c(=O)[nH]c1=O the results were NTR1 agonist 1, HTR2A ag 1, B2AR ag 0, ABHD5-PLIN5 inh 5 and Granule exo inh 3.
For Cc1cc([N+](=O)[O-])ccc1NC(=O)CSc1nncn1-c1ccccn1 the results were NTR1 agonist -3, HTR2A ag -1, B2AR ag -13, ABHD5-PLIN5 inh -2 and Granule exo inh -9.
For Cn1cnc([N+](=O)[O-])c1S(=O)(=O)Oc1ccc(Cl)cc1 the results were HTR2A ag 5, B2AR ag 14, ABHD5-PLIN5 inh 73*, Granule exo inh 31, ABHD5-PLIN5 conf 85* and HNF4 split-luc 104*.
`CCOC(=O)c1csc(-c2ccc([N+](=O)[O-])cc2)n1` gave NTR1 agonist 0, HTR2A ag 2, B2AR ag 5, ABHD5-PLIN5 inh 1 and Granule exo inh -1.
`Cc1ccc(OCc2cn3cccnc3n2)cc1` gave NTR1 agonist -1, HTR2A ag 3, B2AR ag -14, ABHD5-PLIN5 inh 1 and Granule exo inh -1.
Screening COc1ccccc1CN1CCNC(=O)C1CC(=O)NCC1CCOCC1 (configuration not stated) returned NTR1 agonist 0, HTR2A ag -5, B2AR ag 6, ABHD5-PLIN5 inh 2 and Granule exo inh -4.
C#CCN(C[C@@H]1[C@@H](OC(=O)NCc2ccco2)[C@@H](OC(=O)NCc2ccco2)Cn2c(=O)ccc(=O)n21)S(=O)(=O)c1ccc(C)cc1 was read as HTR2A ag 7, ABHD5-PLIN5 inh 27*, Granule exo inh 5, ABHD5-PLIN5 conf 41* and HNF4 split-luc 26*.
Brc1ccc(-c2ccc(/C=N/Nc3nc(N4CCOCC4)nc(N4CCOCC4)n3)o2)cc1 was read as NTR1 agonist 14, HTR2A ag -6, B2AR ag 8, ABHD5-PLIN5 inh -4 and Granule exo inh 8.
CCn1c(C)cs/c1=N\S(=O)(=O)c1ccccc1 was read as NTR1 agonist -1, HTR2A ag -3, B2AR ag 6, ABHD5-PLIN5 inh 1 and Granule exo inh -8.
Cc1nc([N+](=O)[O-])c(Sc2nc3ccc([N+](=O)[O-])cc3[nH]2)n1Cc1ccccc1 was read as NTR1 agonist 5, HTR2A ag -6, B2AR ag 8, ABHD5-PLIN5 inh 28*, Granule exo inh 7, ABHD5-PLIN5 conf 45* and HNF4 split-luc 38*.
